Here are results for 26 sequences from the supplement of paper PMC10338343.

± gives the standard deviation.

The subject of one experiment is MILI (PIWIL2) piRISC loaded with L1MC piRNA (26 nt). Briefly: pre-steady-state target cleavage rate (min^-1); guide: L1MC piRNA 5'p-UAACUAAAUACUAUGCAAGCUGUAGG; MIWI and MILI are mouse PIWI proteins and EfPiwi is from a freshwater sponge; tags in brackets are library labels; higher = faster piRNA-guided slicing of the target. The following applies: auxiliary factor: 500 nM mouse GTSF1. Here is the method: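 Cleave-'n-Seq: a library of target RNAs (target site embedded in constant flanks, ACAGCATTCCGCGTTAGTGATATCCG... 5' flank; DNA-blocked outside the site) at 0.1 nM was incubated with 1 nM active mouse MILI or MIWI piRISC (synthetic 5'-monophosphorylated piRNA guide) with or without 500 nM mouse GTSF1 at 33 °C for 1 min to 16 h. Uncleaved targets were sequenced and normalised to non-target controls, and the pooled three trials were fitted to a burst-and-steady-state model to give the pre-steady-state cleavage rate (min^-1; k3 is constrained to at most 1e-4). Sequence is the target site only; target names encode pairing extent (gX:gY) and contiguous / 1-mismatch / 2-mismatch / bulge geometry. Fits with R² ≤ 0 are excluded.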
With UCCUGGAACAGCUUGCAUAGAAUUUUGUUA, the “pre-steady-state target cleavage rate” value is 0.0296 ± 0.01.
In the case of UCCUGCUACAGCUUGCAAAGUAUUUAGUAA, the “pre-steady-state target cleavage rate” value turned out to be 0.121 ± 0.021.
The same measure, in the same setting: next, UCCUGGAUGAGGAAGCAUAGUAUUUAGUAA: 0.0509 ± 0.013; UCCUGGAUCAGCUUGCUUAGUAUUUACAAA: 0.0696 ± 0.019.
On to UCCUGGAUGUCGUUGCAUAGCAUUUAGUUA, for which the “pre-steady-state target cleavage rate” value was found to be 0.0206 ± 0.007.
For the sequence UCCUGGAUCAGCUUGCAAAGUAUUUAGAUA, the “pre-steady-state target cleavage rate” value was 0.126 ± 0.018.
On to UCCUGGAUCAGCUUGCAUAGUAUUUUGUAA, for which the “pre-steady-state target cleavage rate” value amounted to 0.0574 ± 0.016.
UCCUCCUACAGCUUGCAUAGUUAAUAGAAA: the “pre-steady-state target cleavage rate” value came to 0.00946 ± 0.0043.
Regarding UCCUCCUACAACUUGCAUAGUAUUUAGUUA, the “pre-steady-state target cleavage rate” value was 0.266 ± 0.019.
For the sequence UCCUGGAUCAGCUUGCAUAGUAUUUAGUUUA, the “pre-steady-state target cleavage rate” value amounted to 0.358 ± 0.025.
Still for that read-out and setting: under UCCUGCUACAGCUUGCAUAGUGAUUUAGUUA stands 0.0204 ± 0.0094; under UCCUCCUAGAGCUUGCUUAGUAUUUAGUUA, 0.261 ± 0.014.
Still for that read-out and setting: under UCCUGGAUGUGCUUGCUUACUAUUUAGUUA stands 0.0117 ± 0.005; under UCCUCCUACAGCUUGCAUAGUAAUUAGAAA, 0.127 ± 0.032.
Turning to UCCUGCUACUCCUUGCAUAGUAUUUACAAA, the “pre-steady-state target cleavage rate” value was found to be 0.0669 ± 0.016.
As to UCCUCCUACAGCUUGCAUAGAAUUUACUUA, the “pre-steady-state target cleavage rate” value turned out to be 0.0813 ± 0.022.
For UCCUGGAUGUCCUUGCAUAGUAAUUUAGUUA, the “pre-steady-state target cleavage rate” value stood at 0.0401 ± 0.013.
UCCUGCUACAGCUUGCAUAGUAUUUUGUUA: the “pre-steady-state target cleavage rate” value came to 0.168 ± 0.025.
The same measure, in the same setting: next, UCCUGGAUGUGCUUGCAUUGUAUUUAGUUA: 0.0666 ± 0.013; UCCUGCUACAGGUUGCAUAGUUUUUAGUUA: 0.0345 ± 0.007.
In the case of UCCUGGUACAGCUAGCAUAGUAUUUUGUUA, the “pre-steady-state target cleavage rate” value is 0.085 ± 0.028.
Still for that read-out and setting: next, UCCUGGAUCAGCUUGCAUAGUAUUUAGUCUA: 0.0918 ± 0.025; UCCUGGAACAGCUUGCAUAGUAUUUAGGUA: 0.0622 ± 0.017.
On to UCCUGGAUCAGCUUGGAUAGUAUUUAGUAA, for which the “pre-steady-state target cleavage rate” value came to 0.166 ± 0.019.
As to “UCCUGGAUGAGCUUGCAUAGUAUUUAGUUC [g2:g21:cont:t1C]”, the “pre-steady-state target cleavage rate” value came out at 0.166 ± 0.014.
Still for that read-out and setting: under UCCUGGAUCAGCUUGACAUAGUAUUUAGUUA stands 0.171 ± 0.019.

The experiment is the same for the next values; noted with them: auxiliary factor: none (no GTSF1).
In the case of UCCUGCUACAGCUUGCAAAGUAUUUAGUAA, the “pre-steady-state target cleavage rate” value stood at 0.00272 ± 0.0025.
The same measure, in the same setting: next, UCCUGGAUCAGCUUGCAAAGUAUUUAGAUA: 0.00353 ± 0.0024.
Same read-out and setting: next, UCCUCCUACAACUUGCAUAGUAUUUAGUUA: 0.0079 ± 0.0018; UCCUGGAUCAGCUUGCAUAGUAUUUAGUUUA: 0.00718 ± 0.0026; UCCUGCUACAGCUUGCAUAGUGAUUUAGUUA: 0.00369 ± 0.0028.
On the same count and under the same terms, under UCCUCCUAGAGCUUGCUUAGUAUUUAGUUA stands 0.00563 ± 0.0022; under UCCUGGAUGUGCUUGCUUACUAUUUAGUUA, 0.00477 ± 0.0024.
Consider UCCUGGAUGUCCUUGCAUAGUAAUUUAGUUA, for which the “pre-steady-state target cleavage rate” value is 0.00555 ± 0.0026.
On the same count and under the same terms, under UCCUGCUACAGCUUGCAUAGUAUUUUGUUA stands 0.00464 ± 0.0019; under UCCUGGAUGUGCUUGCAUUGUAUUUAGUUA, 0.00523 ± 0.0031; under UCCUGCUACAGGUUGCAUAGUUUUUAGUUA, 0.0063 ± 0.0021.
The same measure, in the same setting: next, UCCUGGUACAGCUAGCAUAGUAUUUUGUUA: 0.00427 ± 0.0033; UCCUGGAUCAGCUUGGAUAGUAUUUAGUAA: 0.00324 ± 0.0026; “UCCUGGAUGAGCUUGCAUAGUAUUUAGUUC [g2:g21:cont:t1C]”: 0.00562 ± 0.0029.
Still for that read-out and setting: next, UCCUGGAUCAGCUUGACAUAGUAUUUAGUUA: 0.00343 ± 0.0024.
